Screens deposited in PubChem BioAssay by The Scripps Research Institute Molecular Screening Center.
Only some compounds are listed: those with a hit (about 2.2% of all), similar ones and a draw of the others.
MOR-DOR inv ag: inverse agonists of human mu-delta opioid receptor heterodimerization. P35372+P41143. cell-based MOR-DOR heterodimer luminescence, inverse agonism. inhibition, % at 9.3 µM. 340,000 tested, 0.21% active; in the data active means inhibition above about 22%, passing the limit was not always enough;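 further: 0% = cells with DMSO and 100% = wells without cells with DMSO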
Target sequence (P35372 whole entry, looked up): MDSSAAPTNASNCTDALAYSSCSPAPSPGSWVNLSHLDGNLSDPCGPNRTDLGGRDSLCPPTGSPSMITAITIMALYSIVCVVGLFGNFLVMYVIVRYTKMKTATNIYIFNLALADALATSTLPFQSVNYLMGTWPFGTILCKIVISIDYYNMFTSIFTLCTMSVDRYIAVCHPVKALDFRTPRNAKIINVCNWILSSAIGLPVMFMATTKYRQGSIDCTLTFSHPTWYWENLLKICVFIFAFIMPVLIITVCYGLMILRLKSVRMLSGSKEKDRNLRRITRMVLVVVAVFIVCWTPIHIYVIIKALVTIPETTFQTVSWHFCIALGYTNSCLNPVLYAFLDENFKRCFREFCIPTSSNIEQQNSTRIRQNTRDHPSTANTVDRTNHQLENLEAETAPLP
Target sequence (P41143 whole entry, looked up): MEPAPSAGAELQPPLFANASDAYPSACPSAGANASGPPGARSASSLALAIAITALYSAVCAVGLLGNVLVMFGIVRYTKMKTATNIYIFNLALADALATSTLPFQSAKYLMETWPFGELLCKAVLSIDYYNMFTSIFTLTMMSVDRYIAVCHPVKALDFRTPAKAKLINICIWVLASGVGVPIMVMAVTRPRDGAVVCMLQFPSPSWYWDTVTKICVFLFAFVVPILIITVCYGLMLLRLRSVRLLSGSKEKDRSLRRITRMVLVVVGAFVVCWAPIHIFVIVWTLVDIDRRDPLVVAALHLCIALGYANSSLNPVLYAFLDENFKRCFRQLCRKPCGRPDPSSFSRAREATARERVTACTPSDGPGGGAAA
HTR5A inv ag: HTR5A inverse agonism, opioid heterodimer counter-screen; P47898; AID 504634; 340,000 tested, 0.083% active; inhibition, % at 9.3 µM; HTR5A cell line, luminescence; in the data active means inhibition mostly above about 23%, no sharp cut-off; inactive means mostly below about 18%;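 further: 0% = cells with DMSO and 100% = no-cell wells with DMSO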
m5-HT2A agonist: mouse HTR2A agonism via beta-arrestin recruitment | activation, % at 7.6 µM | CHO-K1 mHTR2A beta-arrestin complementation, luminescence; percent of 30 µM serotonin response | AID 624169 | P35363 | 360,000 tested, 0.66% active;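 active means activation above a run cutoff, the mean activation of all tested compounds plus 3 SD, cut at about 14% in these data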;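 further: 0% = plate median of compound wells and 100% = 30 µM serotonin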
HTR5A ag: counter-screen for OPRM1-OPRD1 agonists: human HTR5A agonism | HTR5A agonist assay, luminescence, cell-based | 340,000 tested, 0.61% active | activation, % at 9.3 µM; in the data active means activation mostly above about 9.5%, no sharp cut-off; inactive means mostly below about 7.6%;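 further: 0% = cells with vehicle only and 100% = reference agonist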
OPRM1-OPRD1 ag: OPRM1-OPRD1 heterodimerization agonism | cells, luminescence | 340,000 tested, 0.3% active | activation, % at 9.3 µM; in the data active means activation above about 18%;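 further: 0% = vehicle-treated cells and 100% = reference agonist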
sPLA2-III inh: Inhibits HGIII-sPLA2 liposome hydrolysis, primary screen. inhibition, % at 12.2 µM. QFRET BODIPY PC-A2 liposome hydrolysis, fluorescence. Q9NZ20. 370,000 tested, 0.56% active;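 active means inhibition above mean plus 3 SD of compounds lying within the high and low control bounds, cut at about 19% in these data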;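 further: 0% = median of test compound wells and 100% = no enzyme DMSO wells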
hGIII sPLA2 conf: human GIII-sPLA2 inhibition, confirmation | shares compounds with sPLA2-III inh | recombinant hGIII-sPLA2, BODIPY PC-A2 QFRET fluorescence | inhibition, % at 12.2 µM | 2,000 tested, 34% active | AID 743280;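 active means mean inhibition across triplicates above the hit cutoff set in the earlier primary screen, cut at about 19% in these data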;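 further: 0% = enzyme with DMSO and 100% = DMSO wells lacking enzyme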
535nm interf: 535nm fluorescence interference, HGIII-sPLA2 counter-screen; AID 743282; shares compounds with sPLA2-III inh; BODIPY FL product fluorescence interference, QFRET; inhibition, % at 12.2 µM; 2,000 tested, 8.5% active;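 active means average inhibition above the solvent-only control mean plus 3 SD, cut at about 6% in these data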;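 further: 0% = DMSO with substrate plus product and 100% = DMSO with substrate alone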
BODIPY interf DR: interferes with 535nm fluorescence in dose response counter-screen; shares compounds with sPLA2-III inh; BODIPY FL product fluorescence interference, cell-free; IC50, µM; 240 tested, under 10 active;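 active means IC50 at or below 10 µM; inactive means IC50 above 10 µM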
* hit, by the source's call; nt = no result shown; ! = not active in a repeat.

SMILES | MOR-DOR inv ag | HTR5A inv ag | m5-HT2A agonist | HTR5A ag | OPRM1-OPRD1 ag | sPLA2-III inh | hGIII sPLA2 conf | 535nm interf | others
COc1ccc(/C(C)=N/NC(=S)NCCc2ccccc2)c(O)c1 | -43 | 8 | -7 | -3 | 5 | 44* | 7 | 8.2*
O=c1c(-c2ccco2)nc2ccccc2n1C(c1ccccn1)c1nc2ccccc2[nH]1 (stereo not given) | nt | nt | 8 | nt | nt | 23* | 5 | -1
O=C(CN1C(=O)/C(=C/c2ccccc2)SC1=S)NNC(=O)c1ccccc1O | 6 | 2 | 1 | 4 | -1 | 20* | 15 | -4
Nc1nc(CN2CCN(Cc3ccccc3)CC2)nc(N2CCCc3ccccc32)n1 | 15 | 5 | -6 | 0 | -2 | -2 | nt | nt
O=C(NNC(=S)Nc1ccccc1)NNC(=S)Nc1ccccc1 | 10 | 16 | -8 | -6 | -2 | 34* | 29* | 0 | BODIPY interf DR=>122
CCN1CCN(Cc2ccc(NC(=O)c3cccc(-c4ccc5nc(NC(=O)C6CC6)sc5n4)c3)cc2C(F)(F)F)CC1 | nt | nt | nt | nt | nt | -14 | nt | nt
OC[C@@H]1CN(Cc2ccccc2)C[C@H](n2cnc3c(NCc4ccco4)ncnc32)O1 | nt | nt | 3 | nt | nt | -9 | nt | nt
CCCn1c(SCC(=O)Nc2ccc(Cl)cc2)n[nH]c1=O | 6 | -3 | 2 | 1 | -1 | -2 | nt | nt
CCCc1nnc2n1N=C(c1ccc(OC)c(OC)c1)CS2 | -11 | -17 | 3 | 6 | 2 | 20* | 0 | -11
COC(=O)C(C)(C)ONC(=O)Nc1ccccc1Br | 4 | 20 | 5 | 7 | -1 | 21* | -4 | -9
Cc1ccccc1Nc1nc(N)nc(CCl)n1 | 7 | -24 | 3 | 6 | -1 | 20* | 3 | -8
Cc1ccc(S(=O)(=O)NNC(=O)c2sc(=S)n(C)c2C)cc1 | 0 | 13 | 4 | 1 | 0 | 23* | 6 | -2
COC(=O)c1ccc(Sc2ccc(C)cc2)c(N)c1 | -21 | 1 | -3 | 0 | 4 | 2 | nt | nt
Cn1c(N)c(C(=O)COC(=O)C2(c3ccc(Cl)cc3)CCCC2)c(=O)n(C)c1=O | -6 | -15 | 0 | 7 | 1 | 0 | nt | nt
O=C(NNc1nc(-c2ccccc2)cs1)c1ccco1 | 2 | -11 | 0 | -4 | 0 | 27* | 29* | 4 | BODIPY interf DR=>122
Nn1c(SCC(=O)Nc2cc(C(F)(F)F)ccc2Cl)nnc1-c1n[nH]c2c1CCC2 | nt | nt | nt | nt | nt | -5 | nt | nt
O=C1c2ccccc2C(=O)c2c1ccc(C(=O)N1CCCCC1)c2NCCO | -7 | -9 | 0 | 3 | 1 | 3 | nt | nt
COc1cccc(/C=C2/SC(=S)N(CC(=O)NNC(=O)c3ccccc3O)C2=O)c1 | -7 | -1 | 2 | 0 | 1 | 23* | 22* | -8
COc1ccc(C(=O)NC(Oc2ccccc2)C(Cl)(Cl)Cl)cc1 (stereo not given) | -7 | -9 | 0 | 3 | 1 | 21* | 14 | -1
CCC[C@H]1[C@@H](OC(=O)NCc2ccco2)CC[C@@]23CCCN2C(=O)CCC[C@@H]13 | nt | nt | nt | nt | nt | -1 | nt | nt
C[C@@H]1Cc2cc(O)cc(O)c2C(=O)O1 | nt | nt | nt | nt | nt | 1 | nt | nt
Cc1ccc(C=Nn2c(-c3n[nH]c4c3CCC4)n[nH]c2=S)s1 | nt | nt | nt | nt | nt | 13 | nt | nt
CCOC(=O)C1(C(=O)OCC)N=C(c2ccccc2)C=C1c1ccccc1 | nt | nt | nt | nt | nt | -17 | nt | nt
CCC(=O)NC(c1cccs1)c1cc([N+](=O)[O-])c2cccnc2c1OC (stereo not given) | nt | nt | 1 | nt | nt | 19* | 17 | -4
